# Test results taken from PubChem BioAssay (NCI).
# Compounds without any hit were thinned out: in the full panel of roughly 83,000, 20% have a hit.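 In brief: 96-well plates, 48 h treatment, single concentration, percent growth endpoint.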 Unmarked numbers belong to inactive results. Active and inactive are the calls of the source.
# Tested on: SK-MEL-28 melanoma
# Experiment: NCI-60 one-dose screen, 48 h (100 = growth as untreated, 0 = no growth, -100 = all killed)
# Settings: 10 µM unless noted
# Protocol: Growth inhibition of the SK-MEL-28 human tumor cell line is measured as a screen for anti-cancer activity. Cells are grown in 96 well plates and exposed to the test compound for 48 hours. Compounds are tested at a single concentration, which is 10^-5 M for most compounds. The reported endpoint is percent growth (GI% or GIPRCNT), where numbers from 0 - 100% represent growth inhibition, and numbers from -100% - 0 represent cell death. For example, a value of 40 represents 60% growth inhibition. A value of 0 means no net growth occurred over the course of the experiment. A value of -40 indicates 40% of cells at the beginning of the experiment died by the end of the experiment. A value of -100 means all cells are dead at the end of the experiment.
# NCI-60 Human Tumor Cell Lines Screen was performed using the standard one-dose NCI protocol, which is described in more detail at https://dtp.cancer.gov/discovery_development/nci-60/default.htm.
# Compounds with GIPRCNT values below 10 were considered active. Activity score was based on GIPRCNT using the following formula: […]
# Score is 0 for GIPRCNT values of 100 or above, 50 for GIPRCNT values of 0, and 100 for GIPRCNT values of -100.
row,Structure (SMILES),growth
1,O=C1C2CC=CCC2C(=O)N1CNc1ccc(Cl)cc1 (stereo not given),109%
2,O=C1C=CC(Nc2ccccc2[N+](=O)[O-])C1Nc1ccccc1[N+](=O)[O-] (stereo not given),-92.9% (active)
3,CCCCCCCCCc1cc(CN2CCCCC2)c(O)c(CN2CCCCC2)c1,74%
4,COc1ccc2nc3cc(Cl)ccc3c(N3CCN(c4nccc(Nc5ccc(Cl)cc5)n4)CC3)c2c1,81.8%
5,CC/C=C\C[C@H](O)C/C=C1/C(=O)C=C[C@@H]1C/C=C\CCCC(=O)NC(C)C,4.94% (active)
6,O=c1c2cccc3c(Nc4ccccn4)ccc(c32)c2nc3ccccc3n12,101%
7,O=C(Nc1ccc(Oc2ccc(F)cc2)c(Cl)c1)c1cccnc1,103%
8,Cc1cc(=O)oc2cc(Oc3nc(-c4cccs4)cn4c(-c5cccs5)cnc34)ccc12,23.9%
9,Cc1ccc(NC(=O)c2sc3nc4c(cc3c2N)C(=O)CCC4)cc1C,37.3%
10,NC1=CSC2=N/C(=C\c3ccc(Cl)cc3)C(=O)N12,96.3%
11,COC(=O)[C@H](C(C)C)n1c(=O)c2cc(OC)c(OC)cc2c2cnc3[nH]ccc3c21,62.2%
12,C=C1CC2(OC1=O)C(=O)N(CCCCCCCCCCCCN1C(=O)C3(CC(=C)C(=O)O3)c3ccccc31)c1ccccc12 (stereo not given),89.3%
13,CS(=O)(=O)c1c(Nc2ccccc2)n[nH]c1N,106%
14,COc1ccc(-c2cnoc2-c2cc(OC)c3c(c2)OCCO3)cc1,50.9%
15,COc1cc(OC)c(/C=C/S(=O)(=O)Cc2ccc(OC)c(N)n2)c(OC)c1,53.7%
16,O=[N+]([O-])c1c(F)cccc1Nc1cccc(F)c1,118%
17,CNCc1cccc2c1OCCOCCOCCN(C)S(=O)(=O)c1ccc(cc1)-c1cnc(N)c(n1)C(=O)N2,68%
18,CC/C(=C(\c1ccccc1)c1ccc(OCCNC)cc1)c1ccccc1,-98.5% (active)
19,CC[n+]1ccc2c(c1)C(=O)c1nccc3c1c-2nc1ccccc13,1.07% (active)
20,COc1cccc(/C=C2/C(=O)N(Cc3ccco3)SC2=S)c1OC,101%

row,Structure (SMILES),growth
1,COC1/C=C\OC2(C)Oc3c(C)c(O)c4c(O)c(c(CN(C)CCO)c(O)c4c3C2=O)NC(=O)/C(C)=C\C=C/C(C)C(O)C(C)C(O)C(C)C(OC(C)=O)C1C (stereo not given),124%
2,CN1CCN(Cc2ccc(NC(=O)c3cncc(C#Cc4c(N)ncc5ccc(C#N)cc45)c3)cc2C(F)(F)F)CC1,-78.7% (active)
3,Cc1cc(N/N=C/c2nc(-c3ccc(Cl)cc3)oc2C)c2cc(Br)ccc2n1,17.5%
4,COc1nc2c(cc1S(=O)(=O)c1ccccc1)CCc1c-2cnn1-c1ccc(Cl)cc1,88.8%
5,CC[C@@H](C)OC(=O)c1nn(C(C)=O)c2ccccc12,114%
6,Cn1cc(-c2nc(-c3c[nH]c4ccccc34)cs2)c2cccnc21,52.4%
7,COC(=S)SCN(CSC(=S)OC)c1ccc(Cl)cc1,102%
8,CCCCCCCCCCNC(=O)CCl,105%
9,COc1cc(C2C(C(=O)c3cccs3)=C(O)C(=O)N2CCN2CCOCC2)cc(OC)c1OC (stereo not given),104%
10,COc1cc2c(c(OC)c1OC)-c1ccc(N=NC(N)=S)c(=O)cc1[C@@H](NC(C)=O)CC2,53.6%
11,Clc1ccc(-c2nnc(COc3ccccc3Cl)o2)cc1,85.1%
12,CC(C)(C)n1cc(-c2ccnc(NCCNS(=O)(=O)c3ccccc3)c2)c(-c2cccc(O)c2)n1,60.4%
13,O=C(Nc1cccc2[nH]c(C(F)(F)F)nc12)c1ccc(Br)cc1F,62.9%
14,Cc1cc(-c2nc3ccccc3s2)ccc1NC(=O)COc1ccc(Cl)cc1,114%
15,COc1ccccc1/C=C(/C(=O)c1ccccc1)c1ccccc1,108%
16,CC1(C)CC(=O)C(c2c(-c3ccccc3)[nH]c3[nH]c(=S)[nH]c(=O)c23)=C(O)C1,110%
17,COc1ccc(-c2cc(-c3cccnc3)nc3sc4c(=O)n(-c5ccc(C)cc5)cnc4c23)cc1OC,89.3%
18,Cc1ccc2c(c1)C(=O)/C(=C/c1ccc(OCC(=O)c3ccccc3)cc1)O2,112%
19,c1ccc(-c2nc(N3CCOCC3)c3c4c(sc3n2)CCCCC4)nc1,61.8%
20,ClC1=C2NC=NC2n2c(nnc2-c2ccc(Cl)cc2)N1 (stereo not given),102%
